A selection: hits, their analogues and other compounds. The true share with any hit is near 1.2%.
ERG Ets-DNA blk = qHTS for Small Molecule Inhibitors of the ERG Ets/DNA interaction; fluorescence polarization, His-ERG Ets domain / labelled DNA; Transcriptional regulator ERG (Homo sapiens), P11308; 370,000 compounds, 0.028% hits; Potency, µM (highest dose often 76.9 µM), without a hit: top-dose FP activity, negative = inhibition, hits mostly inhibitors; active means well fitted inhibition curve with a large enough effect in the polarisation, with a control signal flat; inconclusive means small, poorly fitted or top-dose-only effect, or effect the other way, or a change in a side signal; inactive means no such curve, though single readings can be large or run the other way; the % refers to the polarisation;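 further: polarization taken with two DNA probes labelled with fluorescein and Texas red; % of control where 0% means no effect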
Target sequence (P11308 whole entry, looked up, the tested form may be a part): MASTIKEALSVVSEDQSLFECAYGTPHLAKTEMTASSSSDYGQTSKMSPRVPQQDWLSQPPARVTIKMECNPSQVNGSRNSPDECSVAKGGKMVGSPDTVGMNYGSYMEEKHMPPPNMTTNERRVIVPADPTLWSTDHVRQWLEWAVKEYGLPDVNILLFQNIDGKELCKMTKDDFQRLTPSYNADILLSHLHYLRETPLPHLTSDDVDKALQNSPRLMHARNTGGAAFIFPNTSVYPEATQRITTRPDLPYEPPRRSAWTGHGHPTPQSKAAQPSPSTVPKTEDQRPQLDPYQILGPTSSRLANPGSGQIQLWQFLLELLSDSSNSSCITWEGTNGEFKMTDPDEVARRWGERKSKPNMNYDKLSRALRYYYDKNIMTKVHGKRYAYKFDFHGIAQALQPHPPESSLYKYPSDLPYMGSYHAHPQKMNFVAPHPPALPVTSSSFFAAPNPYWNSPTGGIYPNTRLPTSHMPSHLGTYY
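His-tagged ERG Ets domain (1 uM in the protein solution; 300mM KCl, 50mM Tris-HCl, 1mM EDTA, 1mM DTT, pH 7.5) received compound, then a probe mix of 5 nM fluorescein-DNA and 100nM Texas-615-DNA. Fluorescence polarization was read for both dyes.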
RGS12 GoLoco inh = qHTS Assay for Inhibitors of RGS12 GoLoco Motif Activity (Red Fluorophore); 230,000 compounds, 0.44% hits; Guanine nucleotide-binding protein G(i) subunit alpha-1 (Homo sapiens), P63096; Potency, µM (doses to about 61.6 µM), for inactives: top-dose activity, negative = inhibition, hits mostly inhibitors; Gai1:RGS12 GoLoco peptide FP, rhodamine, 10 min; active means well fitted inhibition curve with a large enough effect, not every such curve was filed as active; inactive means no such curve, though single readings can be large or run the other way; further: on the % scale 0 is the no-effect control and ±100 the full control effect; nearly all actives have a fitted effect of over 30% in size
Anesthetic bind = qHTS Assay for Identification of Novel General Anesthetics; Ferritin light chain (Equus caballus), P02791; apoferritin/1-aminoanthracene competitive binding, fluorescence; Potency, µM (highest dose often 77.5 µM), without a hit: at the highest dose activity change, negative = displacement, actives largely listed as inhibitors; 350,000 compounds, 0.074% hits; AID 485281, 2010; further: on the % scale 0 is the no-effect control and ±100 the full control effect; nearly all actives have a fitted effect of over 20% in size
Target sequence (P02791 2-175 limits assumed): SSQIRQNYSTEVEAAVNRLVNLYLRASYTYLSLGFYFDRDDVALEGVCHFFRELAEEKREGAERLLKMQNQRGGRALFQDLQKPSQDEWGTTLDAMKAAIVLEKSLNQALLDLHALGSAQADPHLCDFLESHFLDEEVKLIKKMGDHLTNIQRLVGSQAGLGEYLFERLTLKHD
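Horse-spleen apoferritin (10 uM) was mixed with 50% saturated 1-aminoanthracene in PBS, exposed to compounds for 10 min at room temperature, and read for fluorescence (ex 380 nm, em 535 nm). Competitive displacement was fitted with a four-parameter Hill equation.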
BRCA1 expr act = qHTS Assay to Identify Small Molecule Activators of BRCA1 Expression | MCF7-BRCA1-FFLuc reporter, luminescence, 48 h; response scale: scaled: vehicle 0%, 10 µM genistein 100% | Potency, µM (titrated, usually from 46.1 µM), inactives show top-dose activation, most hits filed as activators | 380,000 compounds, 1.1% hits | AID 624202, 2012; further: nearly all actives have a fitted effect of over 80% in size
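48 h compound treatment of MCF7-BRCA1-FFLuc cells (phenol-red free MEM, 37 °C), then 15 min with luciferase substrate and luminescence imaging.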
* marks the source's active call; other numbers are inactive results; ! = not active in a repeat; [ ] = another dose, or the depositor's remark. Unless noted, the call rests on the fitted dose curve; in most records, active means well fitted curve in the direction sought with a large enough effect; inconclusive means small, poorly fitted or top-dose-only effect, or another doubt; inactive means no such curve, though single readings can be large; an effect the other way counts as inactive or inconclusive. Potency means the concentration at half of the fitted maximal effect.

`O=C(O)c1cccc(SSc2cccc(C(=O)O)c2)c1` gave RGS12 GoLoco inh 9%[14.2 µM].
`COC(=O)CN1C(=O)S/C(=C/c2ccc(N3CCCCC3)o2)C1=O` gave ERG Ets-DNA blk inconclusive, RGS12 GoLoco inh 203%, Anesthetic bind inconclusive and BRCA1 expr act 10µM*.
For O=c1cc(-c2ccccc2)oc2cc(O)ccc12 the results were ERG Ets-DNA blk 4%, Anesthetic bind -1% and BRCA1 expr act 10µM*.
For O=C(COc1ccccc1C(=O)Nc1ccccc1)Nc1cccc([N+](=O)[O-])c1 the results were BRCA1 expr act 7%.
CN(C)c1ccc(/C=C/c2c(Br)cnc3ccccc23)cc1 was read as BRCA1 expr act 0%.
Screening Nc1ccc(C#Cc2ccc3c(=O)c4ccccc4oc3c2)cc1 returned ERG Ets-DNA blk -3%, Anesthetic bind -9% and BRCA1 expr act 10µM*.
Screening O=C(NCC(=O)N1CCN(Cc2ccccc2)CC1)c1cccs1 returned ERG Ets-DNA blk 4% and BRCA1 expr act 10µM*.
Cc1cccc(-c2nnc(SCC(=O)N3CCCC3)o2)c1 was read as ERG Ets-DNA blk -5%, Anesthetic bind -13% and BRCA1 expr act 7.1µM*.
Screening O=C(C[N+]12CN3CN(CN(C3)C1)C2)c1ccc(O)c(O)c1 returned BRCA1 expr act 3%.
COc1ccccc1N1CCN(/N=C/c2cccc(O)c2)CC1 was read as ERG Ets-DNA blk 4%, RGS12 GoLoco inh 16%, Anesthetic bind 3% and BRCA1 expr act inconclusive.
Screening Cn1c(C(=O)N2CCCc3ccccc32)cc2sccc21 returned ERG Ets-DNA blk -6%, RGS12 GoLoco inh 9%, Anesthetic bind 13µM* and BRCA1 expr act 26%.
COc1ccc(NC(=O)/C(C#N)=C\c2ccc(OCc3ccc(C(=O)O)cc3)c(OC)c2)cc1 was read as ERG Ets-DNA blk 12%, RGS12 GoLoco inh 16%, Anesthetic bind -1% and BRCA1 expr act 67%.
For C/C(=N\Nc1ncc(Cl)cc1Cl)c1ccc2c(c1)OCO2 the results were ERG Ets-DNA blk -7%, RGS12 GoLoco inh 13%, Anesthetic bind -14% and BRCA1 expr act 5.6µM*.
For COC(=O)C1=C(C(=O)OC)[C@@H]2N(Cc3ccccc3)c3ccccc3[C@@]23C[C@@H](C(=O)OC)N(S(=O)(=O)c2cccs2)C3=N1 the results were RGS12 GoLoco inh -1%[14.2 µM].
For O=C(CCc1ccc(O)cc1)NN=Cc1ccc2c(c1)OCO2 the results were BRCA1 expr act 0%.
`Cc1cccc(N2C(=O)c3cccc4c(N(C)CCO)ccc(c34)C2=O)c1` gave ERG Ets-DNA blk -4%, RGS12 GoLoco inh 25µM*, Anesthetic bind 57% and BRCA1 expr act -1%.
`O=C1C=C(Nc2nc(C(=O)O)cc(=O)[nH]2)c2ccccc2C1=O` gave RGS12 GoLoco inh -3%[14.2 µM].
C/C(=N\NC(=O)c1cc2ccccc2cc1O)c1cccs1 was read as ERG Ets-DNA blk inconclusive, Anesthetic bind -12% and BRCA1 expr act 2%.
`Cn1ccnc1SCC(=O)Nc1ccc2nc(SCC(=O)NC3CC3)sc2c1` gave ERG Ets-DNA blk 0%, RGS12 GoLoco inh 5%, Anesthetic bind -11% and BRCA1 expr act 3.5µM*.
`Clc1ccccc1CSc1ncn(-c2ccccc2)n1` gave ERG Ets-DNA blk 4%, RGS12 GoLoco inh -5%, Anesthetic bind -8% and BRCA1 expr act 77%.
COc1cccc(NC(=O)c2cccnn2)c1 was read as ERG Ets-DNA blk 10%, Anesthetic bind 4% and BRCA1 expr act 78%.
For CCCOc1cccc(OCC(=O)Nc2nc3ccccc3[nH]2)c1 the results were ERG Ets-DNA blk -1%, RGS12 GoLoco inh -2%, Anesthetic bind -12% and BRCA1 expr act -5%.
Cc1ccc(S(=O)(=O)N2CCc3nc(-c4ccccc4)c4c(c3C2)CO[C@@H](C)C4)cc1 was read as RGS12 GoLoco inh -26%[14.2 µM].
COc1ccc(Nc2ncnc3sccc23)cc1 was read as ERG Ets-DNA blk -14%, Anesthetic bind -6% and BRCA1 expr act 7.1µM*.
Screening CN(C)c1ccc(-c2cc(C3C4C=CCCC4(C)C(=O)N3Cc3ccccc3)ccc2F)cc1 (stereo not given) returned Anesthetic bind 29%.
`O=C(Nc1ccc2c(c1)ncn2C1CCCCC1)c1ccco1` gave ERG Ets-DNA blk -4%, RGS12 GoLoco inh 5%, Anesthetic bind -16% and BRCA1 expr act 13µM*.
`Cc1cc(C)c(C(=O)CN2C(=O)NC3(CCCCC3)C2=O)cc1C` gave ERG Ets-DNA blk -6%, RGS12 GoLoco inh 7%, Anesthetic bind -11% and BRCA1 expr act inconclusive.
For O=C(Nc1ccc2nccnc2c1)Nc1ccccc1Cl the results were ERG Ets-DNA blk -9%, Anesthetic bind -3% and BRCA1 expr act 10µM*.
For CN1[C@@H]2CC[C@H]1CC(OC(=O)[C@@H](CO)c1ccccc1)C2 (stereo not given in full) the results were RGS12 GoLoco inh -2%[21.6 µM] and Anesthetic bind 12%[29.3 µM].
`Cc1ccccc1NC(=O)c1nc(S(=O)(=O)Cc2ccccc2F)ncc1Cl` gave BRCA1 expr act 0%.
Screening COC(=O)CCC(=O)OC1(C)C(=O)C=C2C=C(C3CC3)N(CC(C)C)C=C2C1=O (stereo not given) returned RGS12 GoLoco inh 3.5µM*! and Anesthetic bind -1%.
Cc1ccc(CNC(=O)c2nc(-c3ccc(Cl)cc3)n3c2CCCCC3)cc1 was read as ERG Ets-DNA blk 2% and Anesthetic bind 35%.
`Cc1ccc(Nc2ncccc2C(N)=O)cc1[N+](=O)[O-]` gave ERG Ets-DNA blk 13%, RGS12 GoLoco inh -7%, Anesthetic bind 6% and BRCA1 expr act 5.6µM*.
Screening CNc1ccc(C=C2c3ccccc3-c3ccccc32)cc1 returned BRCA1 expr act -77%.
Cc1cc(-c2ccccc2)n(-c2ccccc2)n1 was read as ERG Ets-DNA blk 4%, Anesthetic bind -19% and BRCA1 expr act 8.9µM*.
Screening COc1ccc(NC(=O)Nc2ccccn2)cc1OC returned ERG Ets-DNA blk -6%, RGS12 GoLoco inh -4%, Anesthetic bind 3% and BRCA1 expr act 13µM*.
Screening Cc1nc(CC(=O)Nc2nc(-c3ccccc3)cs2)cs1 returned ERG Ets-DNA blk -2%, RGS12 GoLoco inh 8%, Anesthetic bind -18% and BRCA1 expr act 11µM*.

From PubChem BioAssay
